Where “and” joins values, the source holds several entries; their conditions need not be identical. Equal values may be shown once. Out of some 5,500 compounds screened, about 2,000 (36%) were called active. About 18% were inconclusive and are not listed. Cut-off read from the data, not from the text of the source: active = normalized growth mostly below about 0.91 (no sharp cut-off); inconclusive = no clear call, values can overlap the other calls; inactive = mostly above about 0.92. Some of the results follow.
Test: chemical genetic growth profiling, strain panel (AID 1159580);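 note: tested at 20 µM; growth read once vehicle control cultures reached saturation at 30 °C; 1 = growth at the plate median or of vehicle wells; lower values mean less growth of the strain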
Settings: S. cerevisiae deletion strains, growth OD

Measured: normalized growth

COc1cc([C@@H]2c3cc4c(cc3[C@H](O)[C@H]3COC(=O)[C@H]23)OCO4)cc(OC)c1OC
inactive: locus YAL013W, strain DEP1, hits give low values 1.01 | locus YAL021C, strain ccr4, hits give low values 1 | locus YAL026C, strain drs2, hits give low values 1.03 | locus YAL030W, strain snc1, hits give low values 1.01 | locus YBL061C, strain skt5, hits give low values 1.01 | locus YBR009C, strain hhf1, hits give low values 1.04 | locus YBR021W, strain FUR4, hits give low values 1.01 | locus YBR023C, strain chs3, hits give low values 1.01 | locus YBR171W, strain sec66, hits give low values 1.01 | locus YBR229C, strain ROT2, hits give low values 1.01 | locus YBR231C, strain swc5, hits give low values 1.01 | locus YBR279W, strain paf1, hits give low values 1.02 | locus YCL011C, strain gbp2, hits give low values 1.01 | locus YCL016C, strain dcc1, hits give low values 0.996 | locus YCL029C, strain bik1, hits give low values 1.03 | locus YCL061C, strain MRC1, hits give low values 1.02 | locus YCL069W, strain vba3, hits give low values 1.01 | locus YCR088W, strain abp1, hits give low values 1.01 | locus YDL005C, strain med2, hits give low values 1.01 | locus YDL035C, strain GPR1, hits give low values 1.01 | locus YDL040C, strain nat1, hits give low values 1 | locus YDL074C, strain BRE1, hits give low values 1.05 | locus YDL101C, strain DUN1, hits give low values 1.02 | locus YDL134C, strain PPH21, hits give low values 1.02 | locus YDL185W, strain tfp1, hits give low values 1.01 | locus YDL192W, strain arf1, hits give low values 1.01 | locus YDR001C, strain nth1, hits give low values 1 | locus YDR069C, strain doa4, hits give low values 1 | locus YDR101C, strain arx1, hits give low values 1.01 | locus YDR137W, strain rgp1, hits give low values 1.03 | locus YDR150W, strain NUM1, hits give low values 1.01 | locus YDR159W, strain sac3, hits give low values 0.987 | locus YDR162C, strain NBP2, hits give low values 1.01 | locus YDR195W, strain ref2 0.971 | locus YDR297W, strain sur2, hits give low values 1.01 | locus YDR318W, strain mcm21, hits give low values 1.03 | locus YDR334W, strain swr1, hits give low values 1.02 | locus YDR335W, strain msn5, hits give low values 1.01 | locus YDR388W, hits give low values 1.01 | locus YDR392W, strain spt3, hits give low values 0.926 | locus YDR502C, strain sam2, hits give low values 1 | locus YEL003W, strain gim4, hits give low values 1.01 | locus YEL037C, strain rad23, hits give low values 1.02 | locus YEL061C, strain CIN8 (second series), hits give low values 1.01 | locus YEL061C, strain CIN8, hits give low values 1 | locus YER015W, strain faa2, hits give low values 1.02 | locus YER016W, strain bim1, hits give low values 1 | locus YER110C, hits give low values 1.01 | locus YER111C, strain swi4, hits give low values 1.01 | locus YER155C, strain BEM2 (second series), hits give low values 0.998 | locus YER155C, strain BEM2, hits give low values 1.01 | locus YER167W, strain BCK2, hits give low values 1.01 | locus YFR010W, strain ubp6, hits give low values 1.02 | locus YGL078C, strain dbp3, hits give low values 1 | locus YGL086W, strain mad1, hits give low values 1 | locus YGL167C, strain pmr1, hits give low values 1.01 | locus YGL173C, strain kem1, hits give low values 1.04 | locus YGL227W, strain vid30, hits give low values 1.01 | locus YGL240W, strain doc1, hits give low values 1 | locus YGL248W, strain PDE1, hits give low values 1.01 | locus YGL253W, strain hxk2, hits give low values 0.982 | locus YGR078C, strain PAC10, hits give low values 1.03 | locus YGR135W, strain pre9, hits give low values 1.01 | locus YGR229C, strain SMI1, hits give low values 1.03 | locus YGR252W, strain gcn5, hits give low values 0.988 | locus YHR013C, strain ard1, hits give low values 1 | locus YHR027C, strain rpn1, hits give low values 1.01 | locus YHR030C, strain SLT2, hits give low values 1.01 and 0.951 | locus YHR079C, strain IRE1 (second series), hits give low values 1.02 | locus YHR079C, strain IRE1, hits give low values 0.952 | locus YHR094C, strain hxt1, hits give low values 1.01 | locus YHR129C, strain ARP1, hits give low values 1.01 | locus YHR142W, strain chs7, hits give low values 0.992 | locus YHR200W, strain rpn10, hits give low values 1.01 | locus YIL066C, strain RNR3, hits give low values 1.02 | locus YIL073C, strain SPO22, hits give low values 1.02 | locus YIL125W, strain kgd1, hits give low values 1.01 | locus YIR030C, strain dcg1, hits give low values 1.01 | locus YJL092W, strain hpr5, hits give low values 1.02 | locus YJL095W, strain BCK1 (second series), hits give low values 1.01 | locus YJL095W, strain BCK1, hits give low values 1.04 and 0.961 | locus YJL115W, strain asf1, hits give low values 1.01 | locus YJL129C, strain trk1, hits give low values 1.02 | locus YJL134W, strain LCB3, hits give low values 1.01 | locus YJL154C, strain vps35, hits give low values 0.999 | locus YJL164C, strain tpk1, hits give low values 1.02 | locus YJL166W, strain qcr8, hits give low values 1 | locus YJL168C, strain set2, hits give low values 1.01 | locus YJL187C, strain SWE1 (second series), hits give low values 1.04 | locus YJL187C, strain SWE1, hits give low values 1.02 | locus YJR043C, strain POL32, hits give low values 1.04 | locus YJR066W, strain TOR1, hits give low values 0.927
